Source: PubChem BioAssay (several laboratories)
proKLK7 act: activates the human kallikrein-7 zymogen; P49862; purified proKLK7, EDANS-DABCYL substrate fluorescence; 100% is mature enzyme control, 0% vehicle; activation, % at 7 µM; 0.9% of 370,000 active; AID 652039;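 active = activation above the mean of all tested compounds plus 3 SD, computed per campaign excluding outliers beyond control limits, cut at about 13% in these data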
PP1 counter: PP1-alpha (human) inhibition in PP5 counter-screen | inhibition, % at 6.7 µM | purified PP1alpha, OMFP fluorescence | 0.9% of 320,000 active;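 active = inhibition above the mean inhibition of all tested compounds plus 3 SD, computed separately for each screening campaign, cut at about 15% in these data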
GASC-1 inh: blocks human GASC-1 demethylase activity | 0.069% of 330,000 active | GST-JMJD2C(1-420) H3K9me3 demethylation, DELFIA europium | inhibition, % at 2.35 µM;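 active = more than half of a compound's replicate wells show inhibition beyond 50%, single wells judged on their own value; inconclusive = some, but no more than half, of replicates pass 50% inhibition; inactive = no replicate passes 50% inhibition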;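 note: signal counts dimethyl H3K9 product captured on neutravidin plate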
PG9 binder: binds the HIV-1 gp120 antibody PG9. TR-FRET gp120-PG9 antibody binding. inhibition, % at 6.7 µM. 0.43% of 360,000 active; in the data active = inhibition above about 8.5%
PP5 inh: PP5 (human) phosphatase inhibition | 0.18% of 320,000 active | P53041 | purified PP5c, OMFP substrate fluorescence | inhibition, % at 6.7 µM | AID 1987;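 active = inhibition above the campaign's mean inhibition across all tested compounds plus 3 SD, cut at about 9.5% in these data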
Rev-erbA mod: modulators of human Rev-erb alpha DNA binding; P20393; Rev-erbα–FITC-DNA binding, fluorescence polarization, 90 min; activity, % at 10 µM; 0.79% of 370,000 active;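 active = activity above about 14%, limit read from the data; passing the limit was not always enough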
Target sequence (P20393 whole entry, looked up): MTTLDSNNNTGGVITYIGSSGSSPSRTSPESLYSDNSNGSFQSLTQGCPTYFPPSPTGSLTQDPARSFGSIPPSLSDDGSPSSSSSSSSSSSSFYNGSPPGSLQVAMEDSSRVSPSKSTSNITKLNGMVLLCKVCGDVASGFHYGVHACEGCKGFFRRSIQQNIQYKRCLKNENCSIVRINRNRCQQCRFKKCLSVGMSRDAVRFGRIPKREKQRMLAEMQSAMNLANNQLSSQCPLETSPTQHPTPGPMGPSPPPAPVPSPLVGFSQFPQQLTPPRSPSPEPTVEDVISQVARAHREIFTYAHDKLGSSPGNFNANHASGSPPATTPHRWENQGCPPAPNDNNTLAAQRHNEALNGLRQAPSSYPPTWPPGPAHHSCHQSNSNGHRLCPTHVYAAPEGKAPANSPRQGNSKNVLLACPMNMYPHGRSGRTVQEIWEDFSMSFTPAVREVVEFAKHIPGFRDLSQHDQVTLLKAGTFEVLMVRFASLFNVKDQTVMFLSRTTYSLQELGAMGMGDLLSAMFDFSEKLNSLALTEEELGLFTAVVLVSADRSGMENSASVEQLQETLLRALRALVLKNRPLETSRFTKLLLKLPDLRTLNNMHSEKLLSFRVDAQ
proKLK7 act conf: confirmation of human kallikrein-7 zymogen activators; activation, % at 7 µM; shares compounds with proKLK7 act; 68% of 3,200 active; purified proKLK7, EDANS-DABCYL substrate fluorescence; scaled: vehicle 0, mature enzyme 100;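 active = activation, as change over the incubation, above the mean of all tested compounds plus 3 SD, cut at about 13% in these data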
EDANS-DABCYL int: optically interferes with EDANS-DABCYL signal, flagging KLK7 hits; activation, % at 7 µM; EDANS-DABCYL substrate fluorescence interference, no enzyme, 4 h; solvent 0%, active enzyme control 100%; 80% of 3,200 active; shares compounds with proKLK7 act;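 active = activation above the all-compound mean plus 3 SD, ignoring values outside control-based bounds, cut at about 4.8% in these data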;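 note: value is the 4 h activation minus the activation read at time zero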
EDANS interf: optically interferes with EDANS-DABCYL fluorescence, kallikrein-7 activator counter-screen; 20% of 250 active; EDANS-DABCYL peptide fluorescence interference, no enzyme; shares compounds with proKLK7 act; EC50, µM; AID 720493;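 active = compounds that raise the fluorescence signal in this interference counterscreen, with EC50 at or below 10 µM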;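 note: intact quenched peptide substrate alone read at 355 nm excitation and 520 nm emission; signal is fluorescence gain from T0 to T4 after four hours at room temperature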
Hits are given with their value; i = inactive; ? = inconclusive; nt = no result given. In the library only some 2.8% were active in any assay of this set; here they are far more common.

SMILES	proKLK7 act	PP1 counter	GASC-1 inh	PG9 binder	PP5 inh	Rev-erbA mod	proKLK7 act conf	EDANS-DABCYL int	others
NS(=O)(=O)c1ccc(N=Nc2c(=O)[nH]n3c(=O)c4c([nH]c23)CCCC4)cc1	i	i	i	i	i	i	nt	nt
Cc1ccc(-c2nc3ccccc3n3nnnc23)cc1	i	nt	i	i	nt	i	nt	nt
COc1ccc(NC(=O)c2sc3nc(-c4cccnc4)ccc3c2N)cc1OC	56	i	i	i	i	i	15	16
Cc1cc(O)ccc1NS(=O)(=O)c1ccc2c3c(cccc13)C(=O)N2	81	i	i	i	i	i	86	98
CC(C)C[C@H](NC(=O)N1CCOCC1)C(=O)N1CCC[C@H]1C(=O)NCc1ccccc1	i	nt	nt	i	nt	i	nt	nt
Fc1ccc(Cn2ccc3ccc(-c4ccc5ccn(Cc6ccc(F)cc6F)c5c4)cc32)c(F)c1	i	nt	nt	nt	nt	i	nt	nt
S=C(Nc1cc(Cl)cc(Cl)c1)NC(c1ccccc1)c1ccccc1	nt	nt	nt	nt	nt	i	nt	nt
Cc1cc(C)c2c(n1)nn1c(NCCOCCO)cc(C)nc21	61	i	i	i	i	i	78	80
CNC(=S)NNC(=O)c1cccs1	13	i	i	i	i	i	14	13
CSc1nc2nc(Cl)c(Cl)nc2[nH]1	26	nt	nt	i	nt	i	45	46
Cc1ccc(-c2ccc(C(=O)O)c(C)n2)cc1	i	i	i	i	i	i	nt	nt
COc1ccc(C)cc1S(=O)(=O)Nc1cccc(-c2cn3cccnc3n2)c1	18	i	i	i	i	i	i	i
COc1ccc(Cn2cc3c(-c4ccc(F)cc4)nnc-3c3cc(OC)c(OC)cc32)cc1	i	i	i	i	i	i	nt	nt
COc1cccc(/C=C/C(=O)OCC(=O)NCCC2=CCCCC2)c1OC	i	nt	i	i	nt	i	nt	nt
CN(c1ccc(NC(=O)CCc2c[nH]c3ccccc23)cc1)c1ccccn1	i	nt	nt	i	nt	i	nt	nt
CCc1nn2c(NCCCO)cc(C)nc2c1-c1ccc(F)cc1	i	i	i	i	i	i	nt	nt
COc1cc2c(cc1OC)CN(C(=O)CN1CCN(S(=O)(=O)c3ccccc3Br)CC1)CC2	30	i	i	i	i	i	i	i
Fc1cccc(Cn2ccc3ccc(-c4ccc5ccn(Cc6ccccc6)c5c4)cc32)c1	i	nt	nt	nt	nt	i	nt	nt
O=C1CCC(C(=O)OCc2nnc(-c3ccc(Cl)cc3)o2)=NN1	i	i	i	i	i	i	nt	nt
CNc1cncc(-c2ccc(O)cc2)n1	41	nt	nt	i	nt	i	19	19
Cc1ccc2nc(-c3ccccn3)[nH]c2c1	i	i	i	i	i	i	nt	nt
COc1ccc(C2=NCCc3cc(OC)c(OC)cc32)cc1	30	i	i	i	i	i	i	13
O=C(O)CCCCCNS(=O)(=O)c1ccc2c3c(cccc13)C(=O)N2	63	nt	i	i	nt	i	61	69
CC(=O)Oc1ccc2c(=O)c(N3C(=O)c4ccccc4C3=O)c(C)oc2c1C	27	i	i	i	i	i	34	31
C=CCNc1sc(C(=O)c2cccs2)c(N)c1C#N	87	i	i	i	i	i	i	i
SMILES	proKLK7 act	PP1 counter	GASC-1 inh	PG9 binder	PP5 inh	Rev-erbA mod	proKLK7 act conf	EDANS-DABCYL int	others
CC(C)CNc1cccc2c1S(=O)(=O)N(Cc1cccc(F)c1)[C@@H](C)[C@H](c1ccccc1)O2	i	nt	nt	i	nt	i	nt	nt
COc1cc(NC(=O)NC2CCCCN(Cc3cccc(Cl)c3)C2=O)cc(OC)c1 (centres undefined)	i	nt	nt	nt	nt	i	nt	nt
CCOC(=O)[C@@]12CCC3=C1N(CCC3)C(=O)[C@H](CC(=O)NCc1ccc(OC)c(OC)c1)C2	i	nt	nt	nt	nt	i	nt	nt
CCOC(=O)CC1(C)NC(=O)c2c(C)sc(C(=O)OCC)c2N1 (centres undefined)	13	i	i	i	i	i	i	i
Cn1cccc1Cc1nnc(SCC(=O)Nc2nc3ccccc3s2)n1CCc1ccccc1	nt	i	nt	nt	i	i	nt	nt
COc1ccc2cc3cc(C(=O)NCCCN4CCOCC4)oc3nc2c1	49	i	i	i	i	i	64	69
O=C(O)c1cnc(-c2ccccc2)nc1-c1ccccc1	i	i	i	i	i	i	nt	nt
CCNC(=O)N1C[C@H]2CON(C)[C@H]2C[C@H]1c1ccc(N2CCCCC2)cc1	i	nt	nt	i	nt	i	nt	nt
O=CN1CCN(C(=O)C2CCN(c3ncnc4c3sc3cccc(F)c34)CC2)CC1	i	nt	nt	nt	nt	i	nt	nt
CC12CCC(=O)N1c1c(sc3nc(N4CCOCC4)c4c(c13)CCCC4)C(=O)N2 (centres undefined)	20	i	i	i	i	i	69	68
CCc1noc(C)c1C(=O)Nc1nc(-c2ccc(F)cc2)c(C)s1	i	i	i	i	i	i	nt	nt
CCCCN(C)C1=Nc2cccc3cccc1c23	60	i	i	i	i	i	i	12
COCCCNC(=O)C[C@H]1C[C@H](C(=O)N(C(C)C)C(C)C)[C@@]2(C)c3[nH]c4cc(-c5ccco5)ccc4c3CCN2C1=O	137	nt	nt	i	nt	i	152	146
CCCSC1=C(C#N)C(c2ccc(OC)cc2)C2=C(CC(C)(C)CC2=O)N1 (centres undefined)	16	i	i	i	i	i	i	i
COc1cc2c(cc1OC)C(CCc1ccccc1)=NCC2	152	i	i	i	i	i	63	80
Cc1ccc(C2C3=C(CC(C)(C)CC3=O)Nc3onc(C)c32)cc1 (centres undefined)	15	i	i	i	i	i	i	i
CCOC(=O)/C(C#N)=C\c1ccc(CC)s1	i	i	i	i	i	i	nt	nt
CCC(=O)OCc1cc(=O)oc2ccc3ccccc3c12	22	i	i	i	i	i	i	i
OCc1ccc(-c2cccc3nccn23)cc1	16	nt	nt	i	nt	i	15	14
O=C1CCC(C(=O)OCc2cc(=O)oc3ccc4ccccc4c23)=NN1	145	i	i	i	i	i	357	371
COc1cc2c(cc1OC)CN(CC(=O)NC(=O)NCc1ccccc1)CC2	15	i	i	i	i	i	i	4.4
